# RXFP1 antagonist: qHTS Assay for Antagonists of the Relaxin Receptor RXFP1; AID 1259400, 2018; Relaxin receptor 1 (Homo sapiens), Q9HBX9; 350,000 compounds, 0.59% hits; activity change, negative = inhibition, % at 57.5 µM; HEK293-RXFP1, relaxin-stimulated cAMP HTRF, 30 min; active compounds read low;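 active = activity change of -60% or lower, but not beyond a set lower limit; inconclusive = change between -60% and -40%, or beyond the set limit; inactive = change above -40%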; note: % is set by controls: 0 for no effect and ±100 for the full control effect
# Target sequence (Q9HBX9 whole entry, looked up): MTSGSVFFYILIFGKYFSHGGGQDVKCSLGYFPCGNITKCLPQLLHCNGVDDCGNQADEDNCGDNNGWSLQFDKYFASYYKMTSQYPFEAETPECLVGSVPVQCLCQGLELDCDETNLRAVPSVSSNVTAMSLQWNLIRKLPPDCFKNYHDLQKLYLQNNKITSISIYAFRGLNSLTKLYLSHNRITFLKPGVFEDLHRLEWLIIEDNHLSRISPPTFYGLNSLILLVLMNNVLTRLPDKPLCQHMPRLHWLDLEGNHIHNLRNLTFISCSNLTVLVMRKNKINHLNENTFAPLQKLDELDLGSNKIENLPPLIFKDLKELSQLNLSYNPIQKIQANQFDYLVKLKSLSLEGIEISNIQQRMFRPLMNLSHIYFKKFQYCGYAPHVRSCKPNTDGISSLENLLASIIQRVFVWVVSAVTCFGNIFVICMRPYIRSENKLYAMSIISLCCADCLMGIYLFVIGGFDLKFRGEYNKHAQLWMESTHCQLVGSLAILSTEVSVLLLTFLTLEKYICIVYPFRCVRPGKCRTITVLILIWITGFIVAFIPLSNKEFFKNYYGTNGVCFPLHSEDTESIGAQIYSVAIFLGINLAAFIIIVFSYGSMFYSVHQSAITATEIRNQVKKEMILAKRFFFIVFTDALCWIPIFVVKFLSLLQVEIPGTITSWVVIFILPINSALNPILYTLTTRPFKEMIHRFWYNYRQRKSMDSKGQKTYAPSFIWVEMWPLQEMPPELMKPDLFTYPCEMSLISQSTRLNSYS
# gsp ag: qHTS for Agonist of gsp, the Etiologic Mutation Responsible for Fibrous Dysplasia/McCune-Albright Syndrome: qHTS | gsp mutant cells, cAMP HTRF, 30 min | Potency, µM (doses to about 76.9 µM), without a hit: at the highest dose activation (cAMP increase), most hits filed as activators | 340,000 compounds, 0.13% hits | AID 624287, 2012; active = well fitted activation curve with a large enough effect; inconclusive = small, poorly fitted or top-dose-only effect, or another doubt; inactive = no such curve, though single readings can be large or run the other way; cell line not stated here;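 note: phosphodiesterase inhibitor Ro 20-1724 added with compounds to block cAMP breakdown; potency is the fitted concentration of half-maximal effect; nearly all actives have a fitted effect of over 60% in size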
#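 Cells in DMEM/10% FBS with G418 were pretreated with compounds in DMSO plus […] (300 uM stock) for 30 min at 37C. cAMP was measured by HTRF (cAMP-d2 plus anti-cAMP antibody-K) after 30 min at room temperature.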
# ClpP mod: qHTS Assay for Activators of ClpP. ATP-dependent Clp protease proteolytic subunit (Bacillus subtilis (strain 168)), P80244. Potency, µM (titrated, usually from 57.5 µM), for the others: at the top dose activity change, negative = active. 340,000 compounds, 1.9% hits. AID 651965, 2013. purified B. subtilis ClpP, FRET peptide cleavage, 20 min; active = well fitted falling curve with a large enough effect; inconclusive = small, poorly fitted or top-dose-only effect; inactive = no such curve, though single readings can be large or run the other way; note: potency is the fitted concentration of half-maximal effect; the source files actives as falling curves though it sought activators and does not explain the sign; nearly all actives have a fitted effect of over 65% in size
#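 Purified B. subtilis ClpP, 10 microg/mL final in Tris/HCl pH8 with KCl, BSA, glycerol and Tween-20, cleaved an Abz/nitrotyrosine-quenched decapeptide. Fluorescence (ex 320, em 430) was read at 0 and 20 min at room temperature. Delta was normalized to 5.8 microM ADEP and DMSO/no-enzyme controls.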
# Akt phos inh: HTS Assay for Inhibitors of Akt Phophorylation: Primary Screen. AID 651550, 2012. activity change, % for hits at 50 µM. Neuro2A IGF-stimulated pAkt S473 HTRF, 20 min; active compounds read low. 360,000 compounds, 0.32% hits; in the data active = activity change below about -80%; inconclusive = mostly about -51% to -80%; note: % is set by controls: 0 for no effect and ±100 for the full control effect
#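 Single-point screen (50 µM final compound) in Neuro2A cells stimulated 20 min with 6 nM IGF at 37 deg C. After lysis, Ser473-phosphorylated Akt read by HTRF (ex 330 nm, em 615/665 nm) as the 665/615 ratio.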
# RXFP1 ag: qHTS Assay for Agonists of the Relaxin Receptor RXFP1; Relaxin receptor 1 (Homo sapiens), Q9HBX9; HEK293T-RXFP1 cAMP TR-FRET, 30 min; response scale: percent of porcine relaxin response, buffer zero; Potency, µM (highest dose often 57.5 µM), inactives show at the top dose activation, hits mostly activators; 370,000 compounds, 0.3% hits; active = well fitted activation curve with a large enough effect; inconclusive = small, poorly fitted or top-dose-only effect; note: potency is the fitted concentration of half-maximal effect; % is set by controls: 0 for no effect and ±100 for the full control effect; nearly all actives have a fitted effect of over 60% in size
#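 HEK293 cells stably expressing RXFP1, treated 30 min at 37C with compounds plus PDE4 inhibitor Ro 20174; cAMP measured by HTRF TR-FRET. Normalized to buffer and 29 nM porcine relaxin; EC50 by Hill fit.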
# gsp antagonist: qHTS for Antagonists of gsp, the Etiologic Mutation Responsible for Fibrous Dysplasia/McCune-Albright Syndrome: qHTS; gsp-mutant cells, cAMP HTRF, 30 min; Potency, µM (series often up to 76.9 µM), for the others: at the highest dose activity change, negative = inhibition, most hits filed as inhibitors; 340,000 compounds, 0.4% hits; calls by dose curve; cell line not stated here;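 note: intracellular cAMP measured with PDE inhibitor Ro 20-1724 present during compound exposure; potency is the fitted concentration of half-maximal effect; % is set by controls: 0 for no effect and ±100 for the full control effect; nearly all actives have a fitted effect of over 65% in size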
#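 Measurement of cellular cAMP by homogeneous time-resolved fluorescence following a 30 min compound exposure at 37C. The PDE inhibitor […] was present throughout; the assay buffer was DPBS with 0.05% BSA and 0.005% Tween 20.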
# An asterisk follows results filed as active; i = inactive; u = inconclusive; x = no result shown; [ ] = remark or other dose. Hits are enriched below; roughly 2.7% of the tested compounds scored in any of these assays.
SMILES,RXFP1 antagonist,gsp ag,ClpP mod,Akt phos inh,RXFP1 ag,gsp antagonist
CCn1c2ccccc2c2nnc(SCC(=O)NCCOC)nc21,13.0,10µM*,0.8%,x,9.8%,4.4%
CC(C)CN(C(=O)COC(=O)C1=COCCO1)c1c(N)n(Cc2ccccc2)c(=O)[nH]c1=O,-10.6,0.2%,-1.8%,i,0.2%,16.0%
O=[N+]([O-])c1cc(CN2CCOCC2)c2cccnc2c1O,-102.1*,-3.1%[15.4 µM],x,i,0.1%,-20.0%
COC(=O)[C@]12CCCCC=C1N(Cc1cccc3ccccc13)C(=O)[C@H](CC(=O)N1CCCC1)C2,x,x,0.4%,i,x,x
CCOC(=O)Cc1csc(SCC(=O)c2c(N)n(CC(C)C)c(=O)n(C)c2=O)n1,6.6,3.2%,-3.5%,i,2.3%,11.2µM*
CCc1noc(C)c1C(=O)NNC(=O)COc1cc(C)ccc1C,3.3,1.9%,2.0%,i,1.3%,13.0%
CC1CC(C)CN(C(=O)COC(=O)c2cc3ccccc3oc2=O)C1 (configuration not stated),-15.2,-10.8%,35.5µM*,i,x,-1.5%
O=S(=O)(NCC(c1ccc2c(c1)OCO2)N1CCOCC1)c1ccc(Br)cc1 (configuration not stated),15.2,-1.6%[15.4 µM],x,i,-0.7%,-5.1%
Cc1cccc(NC(=O)NNC(=O)c2cc3ccccc3cc2O)c1C,-66.2*,-2.1%[15.4 µM],x,i,-2.3%,-14.9%
Cc1cc2nccc(/C=C/c3ccc(N(C)C)cc3)c2cc1C,x,x,-3.7%,x,x,x
COc1cccc(C(=O)N(Cc2nc(-c3ccc(C)cc3)no2)C(C)C)c1,6.1,-15.7%,-0.6%,-100.4%*,-0.5%,-5.0%
O=C(COc1ccccc1F)Nc1ccc2nc(SCC(=O)N3CCCC3)sc2c1,-16.8,x,-1.8%,x,7.3%,x
CCOc1nc(-c2ccc(Cl)cc2Cl)ccc1C#N,-17.2,0.1%,-3.0%,i,1.6%,15.8%
O=C1CCSc2ccc(S(=O)(=O)Nc3ccc(Cl)c(C(F)(F)F)c3)cc2N1,x,x,1.2%,x,2.2%,x
Cc1cccc(C)c1NC(=O)c1ccc(-c2ccc(Cl)cc2Cl)o1,-16.7,0.2%,-3.2%,-115.4%*,-1.0%,-21.5%
CCOc1ccc2c(CC)cc(=O)oc2c1OCC,-2.4,1.3%[15.4 µM],-2.2%,i,2.5%,-6.4%
Cc1nc2ccc(S(=O)(=O)Nc3cccc(-c4nc5cccnc5s4)c3C)cc2s1,-27.2,12.2%,-0.4%,i,2.1%,35.5µM*
COc1ccc(-c2nc(-c3cccc(C)c3)no2)cc1OC,-19.4,-5.1%,25.1µM*,i,-1.5%,-14.4%
COc1cccc(-c2sc3cc(OC)c(OC)cc3c2-c2ccc(OCCN3CCCCC3)cc2)c1,x,x,28.2µM*,i,x,1.3%
O=C1C2C(c3ccccc3)=NN(c3ccccc3)C2C(=O)N1c1ccccc1 (configuration not stated),-13.3,29.3%,28.2µM*,i,1.8%,9.0%
Cc1ccc(S(=O)(=O)Nc2ccc(Nc3nccn4c(-c5ccc6ccccc6c5)cnc34)cc2)cc1,x,x,-25.3%,i,x,x
CC(C)CCNC(=O)c1cn(CC(C)C)c(=O)c2c1c1ccccc1n2C,6.5,-1.9%,u,i,1.4%,9.5%
O=C(NCCOc1ccccc1)C1CCC(=O)N(C2CCCCCC2)C1 (configuration not stated),-13.2,-6.4%[15.4 µM],0.8%,i,5.3%,4.9%
CCN(C(=O)COC(=O)CN(C)S(=O)(=O)c1ccc(NC(C)=O)cc1)C1CCS(=O)(=O)C1 (configuration not stated),2.0,-6.6%,-1.2%,i,-2.0%,11.3%
Cc1ccc2c(n1)sc1c(N)ncnc12,0.8,8.8%,31.6µM*,i,4.1%,-8.5%
O=C(NCc1ccccc1)Nc1cccn(Cc2ccc(Cl)cc2)c1=O,7.1,-8.6%,-25.7%,i,1.6%,7.5%
